Assay results from PubChem BioAssay (NCATS).
Values joined by “and” are separate entries in the source; they are usually repeats but may differ in a detail not shown here. Equal entries are not always repeated. Inconclusive results are not listed. Where a call stands in place of a potency, no number is given. Active and inactive are the calls of the source. Unless noted, calls come from the whole dose curve; as a rule, active = well fitted curve in the direction sought with a large enough effect; inconclusive = small, poorly fitted or top-dose-only effect, or another doubt; inactive = no such curve, though single readings can be large; an effect the other way counts as inactive or inconclusive.

Experiments:
[1] = target: Glucocorticoid receptor (Homo sapiens) (UniProt P04150); assay: GR-GFP Redistribution (AID 450;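 active = compounds whose dose series gives a full or clear partial fitted curve of increased nuclear translocation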; note: potency is the fitted concentration of half-maximal effect); conditions: U2OS GR-GFP nuclear translocation, laser cytometry, 2 h
[2] = target: Glucocorticoid receptor (Homo sapiens) (UniProt P04150); assay: GR-EFC Redistribution (AID 451; calls by dose curve; note: potency is the fitted concentration of half-maximal effect); conditions: CHO-K1 GR-EFC translocation, beta-gal luminescence, 2 h
Procedure, shortened: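 CHO-K1 cells stably expressing nuclear-localized β-gal enzyme acceptor and GR fused C-terminally to the enzyme donor fragment; ligand-driven nuclear translocation restores β-gal by complementation. Compounds titrated up to 46 uM final, 2 h at 37 °C; luminescence read.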

[3] = qHTS Assay for Identification of Small Molecule Agonists for Thrombopoietin (TPO) Signaling Pathway (AID 917)
Procedure, shortened: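 First, Ba/F3 cells with human TPO receptor were held overnight without IL-3. Next, compounds and TPO (26 pM final) were added. After 24 hrs at 37 C, luciferase detection reagent was added and luminescence measured following 10 min at room temperature.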

[4] = target: Muscarinic acetylcholine receptor M1 (Rattus norvegicus) (UniProt P08482); assay: qHTS Assay for Antagonists of Acetylcholine Muscarinic M1 Receptor: Kinetic Measurement of Intracellular Calcium Response (AID 943);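 note: Fluo-4 calcium signal as peak divided by basal fluorescence over 4 min; nearly all actives have a fitted effect of over 75% in size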
Procedure, shortened: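 Antagonism is measured as inhibition of the carbachol-evoked calcium rise in CHO cells transfected with rat M1. Cells are dye-loaded, exposed to compound for 10 min, then stimulated with 100 nM carbachol (EC80).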

[5] = target: Muscarinic acetylcholine receptor M1 (Rattus norvegicus) (UniProt P08482); assay: qHTS Assay for Antagonists of Acetylcholine Muscarinic M1 Receptor: Measurement of IP-One Response (AID 944); note: nearly all actives have a fitted effect of over 75% in size
Procedure, shortened: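 Antagonist mode with rat M1 receptor transfected into CHO cells. Compound is added first for 10 min, carbachol at its EC80 follows for 30 min, and lysis reagents then allow TR-FRET detection of accumulated IP1.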

[6] = target: Pyruvate kinase (Leishmania mexicana) (UniProt Q27686); assay: qHTS Validation Assay for Inhibitors of Leishmania Mexicana Pyruvate Kinase (AID 945)
Procedure, shortened: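 LmPYK E451W 0.2 nM; 0.5 mM PEP, 0.1 mM ADP, 7 mM MgCl2, 50 mM KCl, imidazole pH 7.2, 0.01% Tween 20, 0.05% BSA; 1 h RT; PKLight luminescence; DMSO-normalized.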

[7] = target: Pyruvate kinase PKM (Homo sapiens) (UniProt P14618); assay: qHTS Assay for Activators of Human Muscle Pyruvate Kinase (AID 954; active = well fitted curve in the direction sought with a large enough effect, not every such curve was filed as active)
Procedure, shortened: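 ATP production by PKM2 detected via luciferase luminescence after 1 h room-temperature reaction (0.1 nM enzyme, PEP at Km 0.5 mM, ADP 0.1 mM, pH 7.2 imidazole buffer). Inhibition scaled to no-enzyme control; activation referenced to 0.3 nM enzyme wells.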

[8] = target: Alpha-galactosidase (Coffea arabica) (UniProt Q42656); assay: Counterscreen for Glucocerebrosidase Inhibitors: qHTS Assay for Coffee Bean alpha-Galactosidase at pH 4.5 (AID 957)
Procedure, shortened: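 Enzyme is added first (2 nM final), then compounds titrated from 0.7 nM to 77 uM, then 80 uM 4-methylumbelliferyl alpha-D-galactopyranoside; after 20 min at room temperature a pH 10 NaOH/glycine stop precedes fluorescence reading at 365/440 nm.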

[9] = target: Alpha-galactosidase A (Homo sapiens) (UniProt P06280); assay: Counterscreen for Glucocerebrosidase Inhibitors: qHTS Assay for Human alpha-Galactosidase at pH 4.5 (AID 992)
Procedure, shortened: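 Fluorogenic 1536-well qHTS at pH 4.5 (citrate, Tween-20): 2 nM enzyme, 80 uM 4-MU-alpha-galactoside, 20 min room temperature, NaOH/glycine stop. Titration 0.7 nM to 77 uM, data normalized to no-enzyme and full-activity controls, Hill-fitted AC50.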

[10] = target: alpha-glucosidase (Oryza sativa, rice) (UniProt Q653V4); assay: Counterscreen for Glucocerebrosidase Inhibitors: qHTS Assay for Rice alpha-Glucosidase at pH 5.0 (AID 997)
Procedure, shortened: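 Endpoint fluorogenic assay at pH 5.0: compounds (0.7 nM to 77 uM) titrated against 4 nM rice enzyme and 400 uM 4-MU-alpha-glucoside for 20 min at room temperature; NaOH/glycine stop, read ex 365/em 440 nm, Hill-fitted AC50.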

[11] = target: Alpha-galactosidase (Coffea arabica) (UniProt Q42656); assay: Counterscreen for Glucocerebrosidase Inhibitors: qHTS Assay for Coffee Bean alpha-Galactosidase at pH 5.9 (AID 998)
Procedure, shortened: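 In 50 mM citric acid pH 5.9 with 0.005% Tween-20, coffee bean enzyme hydrolyses 80 uM 4-MU alpha-D-galactopyranoside over 20 min at RT. Activity is normalized to controls; AC50 comes from Hill-modelled concentration-response data.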

[12] = Validation of Assay for Modulators of Lamin A Splicing (AID 1459; active = well fitted curve in the direction sought with a large enough effect in the signal ratio; the % refers to the signal ratio;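 note: cells exposed to compound for two days before reading; ratio rise marks activators and ratio drop marks inhibitors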)
Procedure, shortened: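 S3 HeLa cells stably expressing a lamin A-EGFP splicing minigene and DsRed2 were seeded at 600 cells/well in Opti-MEM with 2% FBS, pin-dosed, and incubated 48 hrs at 37 °C, 5% CO2. Laser-scanning cytometry (488 nm) gave GFP/RFP total intensity ratio.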

[13] = qHTS Assay for Lipid Storage Modulators (AID 1519; calls by dose curve); conditions: Drosophila S3 cells, BODIPY lipid droplet/cell ratio, laser cytometry, cells loaded with oleic acid
Procedure, shortened: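 Cells seeded at 5,000 per well were treated with compounds over a concentration series and loaded with oleic acid (400 uM, as added). Lipid droplet fluorescence (488 nm excitation, 500-530 nm channel) was read by laser-scanning cytometry and normalized to 20 uM Triacsin C.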

[14] = target: DNA repair nuclease/redox regulator APEX1 (Homo sapiens) (UniProt P27695); assay: qHTS Validation Assay for Inhibitors of the Human Apurinic/apyrimidinic Endonuclease 1 (APE1) (AID 1705;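 note: TAMRA fluorescence gain over two minutes as APE1 cuts a quenched THF abasic duplex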)
Procedure, shortened: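 Human APE1 was preincubated with compound for 15 min at room temperature, then 50 nM (final) THF-abasic double-stranded DNA substrate bearing 5'-TAMRA and 3'-BHQ-2 was added. Incision-driven fluorescence rise (ex 525/em 598 nm) was read kinetically.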

[15] = Counterscreen for APE1 Inhibitors: Fluorescent Dye Displacement Validation Assay (AID 1707)
Procedure, shortened: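 Counterscreen flags promiscuous DNA binders: compounds displacing ThO from duplex DNA (abasic THF site, 50 nM) reduce 540 nm emission (480 nm excitation). ThO 250 nM final; Tris-HCl pH 7.5 with NaCl, MgCl2 and Tween-20.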

[16] = qHTS for differential inhibitors of proliferation of Plasmodium falciparum line 7G8 (AID 1815);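 note: parasite growth measured after three days of incubation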
[17] = qHTS for differential inhibitors of proliferation of Plasmodium falciparum line GB4 (AID 1816); conditions: Potency: Plasmodium falciparum GB4 proliferation inhibition;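 note: parasite growth measured after 72 h incubation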
[18] = qHTS for differential inhibitors of proliferation of Plasmodium falciparum line 3D7 (AID 1876);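 note: parasite growth measured after three days of culture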

Chain of Glucocorticoid receptor (Homo sapiens) (P04150 whole entry, looked up, the tested form may be a part): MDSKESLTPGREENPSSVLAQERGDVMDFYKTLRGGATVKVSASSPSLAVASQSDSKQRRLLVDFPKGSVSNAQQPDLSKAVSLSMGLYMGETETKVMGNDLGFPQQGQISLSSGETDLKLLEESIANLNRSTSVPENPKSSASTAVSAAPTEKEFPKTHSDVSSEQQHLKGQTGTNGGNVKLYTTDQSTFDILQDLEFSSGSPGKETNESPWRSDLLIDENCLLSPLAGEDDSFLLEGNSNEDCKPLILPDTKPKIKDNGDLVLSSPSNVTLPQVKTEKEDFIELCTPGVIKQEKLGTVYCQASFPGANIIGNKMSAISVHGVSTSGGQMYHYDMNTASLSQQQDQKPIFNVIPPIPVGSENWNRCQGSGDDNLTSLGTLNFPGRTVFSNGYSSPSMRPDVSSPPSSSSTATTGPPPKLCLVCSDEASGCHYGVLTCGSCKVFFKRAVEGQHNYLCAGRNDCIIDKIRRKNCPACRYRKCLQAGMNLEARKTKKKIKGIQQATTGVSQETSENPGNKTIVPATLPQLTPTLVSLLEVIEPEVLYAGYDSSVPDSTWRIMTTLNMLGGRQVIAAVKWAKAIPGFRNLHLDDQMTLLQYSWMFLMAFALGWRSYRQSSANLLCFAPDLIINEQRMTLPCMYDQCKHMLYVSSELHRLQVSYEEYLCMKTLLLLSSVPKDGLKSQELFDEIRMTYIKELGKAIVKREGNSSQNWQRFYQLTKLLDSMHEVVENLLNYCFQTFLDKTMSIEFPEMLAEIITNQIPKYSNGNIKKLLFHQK
Chain of Muscarinic acetylcholine receptor M1 (Rattus norvegicus) (P08482 whole entry, looked up): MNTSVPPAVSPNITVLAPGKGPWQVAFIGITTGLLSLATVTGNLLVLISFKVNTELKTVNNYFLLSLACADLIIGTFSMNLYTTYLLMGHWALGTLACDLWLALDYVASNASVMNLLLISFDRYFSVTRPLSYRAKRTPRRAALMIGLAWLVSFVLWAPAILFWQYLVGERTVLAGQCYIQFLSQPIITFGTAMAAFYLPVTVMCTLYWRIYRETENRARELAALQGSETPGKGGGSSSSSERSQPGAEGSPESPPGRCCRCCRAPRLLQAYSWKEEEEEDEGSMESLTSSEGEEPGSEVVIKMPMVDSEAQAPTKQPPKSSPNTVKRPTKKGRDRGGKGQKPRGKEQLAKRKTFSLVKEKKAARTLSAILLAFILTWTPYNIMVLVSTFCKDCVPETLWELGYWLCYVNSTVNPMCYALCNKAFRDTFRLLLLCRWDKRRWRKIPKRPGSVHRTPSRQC
Chain of Alpha-galactosidase (Coffea arabica) (Q42656 whole entry, looked up): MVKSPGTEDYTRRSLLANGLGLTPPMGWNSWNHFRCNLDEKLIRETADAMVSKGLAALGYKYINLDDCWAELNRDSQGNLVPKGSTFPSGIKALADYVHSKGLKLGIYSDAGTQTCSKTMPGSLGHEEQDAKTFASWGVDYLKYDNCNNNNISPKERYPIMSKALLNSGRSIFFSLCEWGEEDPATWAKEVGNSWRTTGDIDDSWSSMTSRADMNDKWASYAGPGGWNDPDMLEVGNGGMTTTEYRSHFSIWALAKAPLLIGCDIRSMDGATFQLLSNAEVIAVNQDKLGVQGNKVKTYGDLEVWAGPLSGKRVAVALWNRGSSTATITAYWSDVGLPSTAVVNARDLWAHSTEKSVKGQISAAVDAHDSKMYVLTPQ
Chain of Pyruvate kinase PKM (Homo sapiens) (P14618 whole entry, looked up): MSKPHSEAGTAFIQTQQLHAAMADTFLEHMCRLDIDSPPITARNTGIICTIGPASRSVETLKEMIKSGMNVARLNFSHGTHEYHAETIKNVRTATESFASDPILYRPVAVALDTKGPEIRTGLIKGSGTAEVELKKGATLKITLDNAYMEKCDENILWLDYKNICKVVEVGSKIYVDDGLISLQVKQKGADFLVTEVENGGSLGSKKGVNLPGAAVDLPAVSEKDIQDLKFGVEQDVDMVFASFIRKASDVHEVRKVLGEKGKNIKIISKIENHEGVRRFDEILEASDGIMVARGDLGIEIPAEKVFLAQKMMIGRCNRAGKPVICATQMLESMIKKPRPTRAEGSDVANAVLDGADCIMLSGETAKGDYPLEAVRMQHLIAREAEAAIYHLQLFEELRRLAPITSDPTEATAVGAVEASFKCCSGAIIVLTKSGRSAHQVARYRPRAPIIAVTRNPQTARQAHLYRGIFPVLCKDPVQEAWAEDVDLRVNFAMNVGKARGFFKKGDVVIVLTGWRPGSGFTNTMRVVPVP
Chain of Alpha-galactosidase A (Homo sapiens) (P06280 whole entry, looked up): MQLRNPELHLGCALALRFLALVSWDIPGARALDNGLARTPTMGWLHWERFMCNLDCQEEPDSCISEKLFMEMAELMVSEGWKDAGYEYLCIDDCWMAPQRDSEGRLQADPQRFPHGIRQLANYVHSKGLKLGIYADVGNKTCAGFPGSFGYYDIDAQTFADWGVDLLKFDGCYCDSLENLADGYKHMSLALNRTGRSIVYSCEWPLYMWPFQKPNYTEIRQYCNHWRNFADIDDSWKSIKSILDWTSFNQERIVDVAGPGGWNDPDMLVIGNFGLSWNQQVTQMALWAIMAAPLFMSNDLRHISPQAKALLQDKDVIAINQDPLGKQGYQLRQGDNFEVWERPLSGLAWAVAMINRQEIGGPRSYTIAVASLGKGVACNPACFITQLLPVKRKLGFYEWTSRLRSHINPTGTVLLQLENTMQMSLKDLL
Chain of DNA repair nuclease/redox regulator APEX1 (Homo sapiens) (P27695 whole entry, looked up): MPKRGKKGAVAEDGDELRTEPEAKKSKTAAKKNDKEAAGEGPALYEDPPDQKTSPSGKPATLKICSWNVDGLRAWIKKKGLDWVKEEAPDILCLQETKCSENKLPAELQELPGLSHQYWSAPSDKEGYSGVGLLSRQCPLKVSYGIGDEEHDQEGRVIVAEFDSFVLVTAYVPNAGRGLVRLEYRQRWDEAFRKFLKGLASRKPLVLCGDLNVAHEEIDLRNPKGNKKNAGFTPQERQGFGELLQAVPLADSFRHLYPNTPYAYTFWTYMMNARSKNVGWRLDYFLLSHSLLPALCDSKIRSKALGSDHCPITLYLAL
Chain of Pyruvate kinase (Leishmania mexicana) (Q27686 2-499 E452W): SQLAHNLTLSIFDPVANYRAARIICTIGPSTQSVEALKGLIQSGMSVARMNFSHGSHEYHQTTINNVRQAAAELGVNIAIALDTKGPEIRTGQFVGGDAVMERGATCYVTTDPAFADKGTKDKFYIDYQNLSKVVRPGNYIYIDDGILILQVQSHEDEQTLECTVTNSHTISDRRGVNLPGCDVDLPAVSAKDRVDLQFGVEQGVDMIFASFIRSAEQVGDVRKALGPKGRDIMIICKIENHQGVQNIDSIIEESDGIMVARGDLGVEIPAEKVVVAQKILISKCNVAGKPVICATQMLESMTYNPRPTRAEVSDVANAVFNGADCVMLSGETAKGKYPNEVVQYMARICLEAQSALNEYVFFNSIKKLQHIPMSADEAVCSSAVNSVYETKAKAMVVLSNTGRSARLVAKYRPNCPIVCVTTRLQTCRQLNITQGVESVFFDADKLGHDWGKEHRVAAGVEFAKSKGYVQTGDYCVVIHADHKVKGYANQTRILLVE

N[C@@H](Cn1cc(I)c(=O)[nH]c1=O)C(=O)O
Potency [1]: > 46 µM (inactive) | Potency [2]: > 46 µM (inactive) | outcome [3]: inactive | Potency [4]: inactive | Potency [5]: inactive | outcome [6]: inactive | outcome [7]: inactive | outcome [8]: inactive | outcome [9]: inactive | outcome [10]: inactive | outcome [11]: inactive | outcome [12]: inactive | activity change, negative = inhibition ([13]; at 57.5 µM (top of the series)): 1.49% (inactive) and 0.139% (inactive) | max response ([13]; measured here: cell count channel max response): 1.2% and -23.8% | max response ([13]; measured here: lipid channel max response): 4.16% and -23.5% | Potency [14]: inactive | Potency [15]: inactive | Potency [16]: inactive | Potency [17]: inactive | Potency [18]: inactive
